Data taken from PubChem BioAssay.

test: NFkB reporter suppression in cystic fibrosis bronchial cells – cell-based, uHTS hits, panel, cytotoxicity readout, dose response (AID 624344); details: CF bronchial epithelial cells, PAF-induced NFkB reporter inhibition, with PAF, run 1; at 79 µM (top of the series) unless noted

Row | SMILES | inhibition [%]
1 | CC(C)c1nc(Cl)c(C#N)c2c1CCCC2 | 96.5
2 | COc1ccc(-c2cc(C(F)(F)F)nc(S(=O)(=O)CCCC(=O)Nc3cccnc3Cl)n2)cc1OC | 99.5
3 | CCC(=O)Nc1nc(C)c(-c2csc(Nc3cccc(O)c3)n2)s1 | 95.9
4 | COc1ccc(-c2csc(NC3OC(=O)c4c3ccc(OC)c4OC)n2)cc1OC (centres undefined) | 109
5 | COc1cc(O)cc2cc3c(c(O)c12)C(=O)CC(C)(O)O3 (centres undefined) | 99.9
6 | COc1cccc(-c2ccc3ncnc(NCc4ccc5c(c4)OCO5)c3c2)c1 | 97.6
7 | CC(C)(C)S(=O)N1Cc2cc(C(=O)NCC(F)(F)F)nc(-c3cccc(-c4cccc(F)c4)c3)c2[C@@H]1CCO (some centres undefined) | 110
8 | CC(C)C[C@@H](CN1CCCC1CN1C(=S)NC[C@@H]1Cc1ccc(O)cc1)N1C[C@H](Cc2ccc(O)cc2)N(CCc2ccccc2)C1=S (some centres undefined) | 112
9 | C/C(=N\Nc1cc(N2CCOCC2)ncn1)c1cccc([N+](=O)[O-])c1 | 115
10 | O=C(c1cncc(Br)c1)N1CCc2ccccc2C1 | 92.5
11 | CCOc1ccc(NCc2cc3c(C(C)(C)C)nn(-c4ccccc4)c3[nH]c2=O)cc1 | 101
12 | COc1ccc(OC)c(-c2nnc3n2N=C(c2ccc(OC)c(OCC4CC4)c2)CS3)c1 | 113
13 | Cc1ccc(C(=O)Nc2cccc(C(F)(F)F)c2)cc1NC(=O)c1cnnc2ccccc12 | 105
14 | COc1ccc(S(=O)(=O)N2c3cc(C)ccc3OCC2C(C)(C)C)cc1 (centres undefined) | 103
15 | Fc1ccc(-n2cc(-c3ccccc3)c3c(N4CCOCC4)ncnc32)cc1 | 110
16 | CN(C)CCCN(C(=O)CCS(=O)(=O)c1ccccc1)c1nc2cc3c(cc2s1)OCO3 | 88.7
17 | Nc1ncnc2c1c(-c1ccc(Oc3ccccc3)cc1)cn2C1CCCC1 | 114
18 | Cc1ccc(CNc2ncnc(N)c2[N+](=O)[O-])cc1 | 87.7
19 | CC(NC(=O)OCc1ccccc1)C(=O)Oc1cc2oc(=O)cc(-c3ccccc3)c2cc1Cl (centres undefined) | 103
20 | c1ccc(-c2nc3nonc3nc2-c2ccccc2)cc1 | 102
21 | O=C(Oc1cc2oc(=O)cc(-c3ccccc3)c2cc1Cl)C1CCCCC1 | 113
22 | CCc1nc(Cl)c(C#N)c2c1CCCC2 | 112
23 | COc1ccccc1NS(=O)(=O)c1cccc(-n2c(O)c(C=Nc3ccccc3C(=O)O)c3ccccc3c2=O)c1 | 105
24 | CC(C)c1ccccc1NC(=O)COC(=O)c1c2c(nc3ccccc13)CCN(Cc1ccccc1)C2 | 76.4

test: as above; details: CF bronchial epithelial cells, PAF-induced NFkB reporter inhibition, with PAF, run 2; at 79 µM (top of the series) unless noted

Row | SMILES | inhibition [%]
25 | COc1ccc(CNc2nn3c(-c4cccc(C(=O)N(C)C)c4)cnc3s2)cc1 | 104
26 | COc1ccc(-c2cc(=O)oc3cc(OC(=O)C4CCCCC4)ccc23)cc1 | 101
27 | C=C1C(=O)OC2CC1C(O)CC(C)=CCCC(C)=CC(O)CC2C (centres undefined) | 110
28 | CCCCN(CCCC)c1ncnc2nc[nH]c12 | 118
29 | COc1ccc(-c2cn[nH]c2-c2ccc(OCc3ccccc3F)cc2O)cc1OC | 98.3
30 | O=C(Nc1ccc(Oc2ccc(NC(=O)Nc3ccc([N+](=O)[O-])cc3)cc2)cc1)Nc1ccc([N+](=O)[O-])cc1 | 114
31 | COCc1cc(S(=O)c2ccc(Cl)cc2)nc(C)n1 (centres undefined) | 105
32 | COc1cc(/C=N/NC(=O)Nc2cccc3nsnc23)cc(OC)c1OC | 82.7
33 | CCCc1cc(-c2[nH]ncc2-c2ccc3c(c2)OCCCO3)c(O)cc1O | 102
34 | C=CC[C@]12CC=CC(=O)[C@@]1(O)O[C@H](c1ccc(OC)c(OC)c1)[C@H]2C | 87.5
35 | C=CCn1c(Oc2ccccc2F)nc2c1c(=O)n(C)c(=O)n2C | 93.3
36 | C=C1C(=O)O[C@H]2C[C@H]1[C@@H](OC(C)=O)C/C(C)=C/CC/C(C)=C\CC[C@]2(C)O | 97.5
37 | Cc1ccc(NC(=O)/C=C/c2ccco2)nc1 | 99.8
38 | COc1ccc(-c2cn[nH]c2-c2ccc(OCc3ccccc3)cc2O)cc1 | 114
39 | O=C(c1cc([N+](=O)[O-])ccc1N1CCOCC1)N1CCN(c2ccccc2)CC1 | 79.6
40 | Cc1ccc(S(=O)(=O)N2[C@@H](c3ccc(C(C)(C)C)cc3)C(C(=O)O)=CC[C@H]2c2ccc(C(C)C)cc2)cc1 | 115
41 | CC(C)c1nc(Cl)c(C#N)c2c1CCCC2 | 112
42 | COc1ccc(-c2cc(C(F)(F)F)nc(S(=O)(=O)CCCC(=O)Nc3cccnc3Cl)n2)cc1OC | 99.1
43 | CCC(=O)Nc1nc(C)c(-c2csc(Nc3cccc(O)c3)n2)s1 | 104
44 | COc1ccc(-c2csc(NC3OC(=O)c4c3ccc(OC)c4OC)n2)cc1OC (centres undefined) | 100

Row | SMILES | inhibition [%]
45 | COc1cc(O)cc2cc3c(c(O)c12)C(=O)CC(C)(O)O3 (centres undefined) | 108
46 | COc1cccc(-c2ccc3ncnc(NCc4ccc5c(c4)OCO5)c3c2)c1 | 113
47 | CC(C)(C)S(=O)N1Cc2cc(C(=O)NCC(F)(F)F)nc(-c3cccc(-c4cccc(F)c4)c3)c2[C@@H]1CCO (some centres undefined) | 103
48 | CC(C)C[C@@H](CN1CCCC1CN1C(=S)NC[C@@H]1Cc1ccc(O)cc1)N1C[C@H](Cc2ccc(O)cc2)N(CCc2ccccc2)C1=S (some centres undefined) | 101
49 | C/C(=N\Nc1cc(N2CCOCC2)ncn1)c1cccc([N+](=O)[O-])c1 | 95.3
50 | O=C(c1cncc(Br)c1)N1CCc2ccccc2C1 | 80.2
51 | CCOc1ccc(NCc2cc3c(C(C)(C)C)nn(-c4ccccc4)c3[nH]c2=O)cc1 | 109
52 | COc1ccc(OC)c(-c2nnc3n2N=C(c2ccc(OC)c(OCC4CC4)c2)CS3)c1 | 85.1
53 | Cc1ccc(C(=O)Nc2cccc(C(F)(F)F)c2)cc1NC(=O)c1cnnc2ccccc12 | 88.8
54 | COc1ccc(S(=O)(=O)N2c3cc(C)ccc3OCC2C(C)(C)C)cc1 (centres undefined) | 81.9
55 | Fc1ccc(-n2cc(-c3ccccc3)c3c(N4CCOCC4)ncnc32)cc1 | 102
56 | CN(C)CCCN(C(=O)CCS(=O)(=O)c1ccccc1)c1nc2cc3c(cc2s1)OCO3 | 73
57 | Nc1ncnc2c1c(-c1ccc(Oc3ccccc3)cc1)cn2C1CCCC1 | 94.1
58 | Cc1ccc(CNc2ncnc(N)c2[N+](=O)[O-])cc1 | 80.8
59 | CC(NC(=O)OCc1ccccc1)C(=O)Oc1cc2oc(=O)cc(-c3ccccc3)c2cc1Cl (centres undefined) | 103
60 | c1ccc(-c2nc3nonc3nc2-c2ccccc2)cc1 | 109
61 | O=C(Oc1cc2oc(=O)cc(-c3ccccc3)c2cc1Cl)C1CCCCC1 | 105
62 | CCc1nc(Cl)c(C#N)c2c1CCCC2 | 105
63 | COc1ccccc1NS(=O)(=O)c1cccc(-n2c(O)c(C=Nc3ccccc3C(=O)O)c3ccccc3c2=O)c1 | 85
64 | CC(C)c1ccccc1NC(=O)COC(=O)c1c2c(nc3ccccc13)CCN(Cc1ccccc1)C2 | 90.6
